Source: PubChem BioAssay (NCI)
The panel holds about 79,000 compounds, 15% with a hit somewhere; the sample as a whole holds those more often. Active and inactive are the calls of the source. No stated cut-off is given here; in the data, active means growth inhibition above about 70%; inactive means the rest.

Assays:
[1] = NCI Yeast Anticancer Drug Screen. Data for the rad50 strain (AID 155);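 further: 0% = growth of vehicle-only cultures of the same strain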; details: S. cerevisiae rad50 strain growth inhibition, active compounds read high
How it was run: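 Growth of the mutant yeast was measured after compound exposure and referenced to vehicle-treated cultures.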

[2] = NCI Yeast Anticancer Drug Screen. Data for the mec2-1 strain (AID 157); details: S. cerevisiae mec2-1 strain, active compounds read high
How it was run: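 Strain: mec2-1 (DNA repair/cell cycle alteration). Compound exposure, then growth measured; inhibition expressed relative to vehicle.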

[3] = NCI Yeast Anticancer Drug Screen. Data for the sgs1 mgt1 strain (AID 161);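 further: 0% = growth of cultures given vehicle only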; details: S. cerevisiae sgs1 mgt1 strain, active compounds read high
How it was run: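 Inhibition of yeast growth, normalised to vehicle-treated controls, is reported for a strain bearing genetic alterations in DNA damage repair.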

[4] = NCI Yeast Anticancer Drug Screen. Data for the cln2 rad14 strain (AID 165);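 further: 0% = growth equal to vehicle treated cultures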; details: S. cerevisiae cln2 rad14 strain, active compounds read high
How it was run: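 Compounds are applied to the cln2 rad14 yeast strain, and growth is then compared with that of vehicle-treated cultures to give inhibition.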

[5] = NCI Yeast Anticancer Drug Screen. Data for the bub3 strain (AID 167); details: S. cerevisiae bub3 mutant strain, active compounds read high
How it was run: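 Whole-cell yeast assay. The mutant strain was incubated with compounds, and growth inhibition was determined by comparison with vehicle-treated cells.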

[6] = NCI Yeast Anticancer Drug Screen. Data for the mlh1 rad18 strain (AID 175); details: S. cerevisiae mlh1 rad18 strain growth inhibition, active compounds read high
How it was run: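 Read-out is yeast growth inhibition, calculated against vehicle-only controls. The compound was applied to a strain engineered with DNA damage repair alterations.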

[7] = at 5.0 µM (retest, dose inferred, filed as 0.5)
[8] = at 50.0 µM (retest, dose inferred, filed as 5.0)

Measured: growth inhibition

CC(C)(C)N/N=C(\C(=O)NC1=C(Cl)C(=O)c2ccccc2C1=O)C1C=CCS1(=O)=O (stereo not given)
active: [1]; [8] 89% | [1]; at 50.0 µM 90.2% | [2]; at 50.0 µM 72.3% | [3]; [8] 86% | [5]; [8] 92% | [5]; at 50.0 µM 84% | [6]; [8] 81%
inactive: [1]; [7] 7% | [2]; [7] -10% | [2]; [8] 65% | [3]; [7] -4% | [3]; at 50.0 µM 68.4% | [4]; [7] -26% | [4]; [8] 48% | [4]; at 50.0 µM 31.3% | [5]; [7] 0% | [6]; [7] 15% | [6]; at 50.0 µM 61.5%

OC1(C2CCCCC2)c2ccccc2Cc2ccccc21
inactive: [1]; [7] 6% | [2]; [7] 13% | [3]; [7] 12% | [4]; [7] -1% | [5]; [7] 9% | [6]; [7] 7%
active: [1]; [8] 80% | [1]; at 50.0 µM 97.2% | [2]; [8] 76% | [2]; at 50.0 µM 98% | [3]; [8] 93% | [3]; at 50.0 µM 96.4% | [4]; [8] 86% | [4]; at 50.0 µM 95.4% | [5]; [8] 90% | [5]; at 50.0 µM 96.8% | [6]; [8] 90% | [6]; at 50.0 µM 97%

C/C(=N/Nc1ccccc1)C(=O)O
active: [1]; [8] 97% | [1]; at 50.0 µM 97.8% | [2]; [8] 88% | [2]; at 50.0 µM 97.8% | [3]; at 50.0 µM 97.7% | [4]; [8] 96% | [4]; at 50.0 µM 98% | [5]; [8] 96% | [5]; at 50.0 µM 97.4% | [6]; [8] 98% | [6]; at 50.0 µM 97.2%
inactive: [1]; [7] 18% | [2]; [7] 6% | [3]; [7] 11% | [3]; [8] 50% | [4]; [7] 8% | [5]; [7] 6% | [6]; [7] 28%

CCN(CC)CCNc1nc(N)c2nc(-c3ccccc3)c(-c3ccccc3)nc2n1
inactive: [1]; [7] -4% | [1]; [8] 51% | [2]; [7] -3% | [2]; [8] 22% | [2]; at 50.0 µM 15.5% | [3]; [7] -4% | [3]; [8] 36% | [4]; [7] -1% | [4]; [8] 5% | [4]; at 50.0 µM 27.6% | [5]; [7] -22% | [5]; [8] 36% | [5]; at 50.0 µM 61.7% | [6]; [7] -5% | [6]; [8] 56%
active: [1]; at 50.0 µM 95.3% | [3]; at 50.0 µM 90.5% | [6]; at 50.0 µM 85.8%

O=C1c2ccccc2C(=O)N1c1ccccc1
inactive: [1]; [7] -2% | [1]; [8] -20% | [1]; at 50.0 µM 31.4% | [2]; [7] -3% | [2]; [8] -1% | [2]; at 50.0 µM -5.9% | [3]; [7] 1% | [3]; [8] 5% | [3]; at 50.0 µM 20% | [4]; [7] 3% | [4]; [8] 7% | [4]; at 50.0 µM 42.2% | [5]; [7] 36% | [5]; [8] 15% | [5]; at 50.0 µM 2.3% | [6]; [7] -1% | [6]; [8] 2% | [6]; at 50.0 µM 16.4%

O=C1OC(CCCl)(c2ccccc2)CC1CN1CCOCC1 (stereo not given)
inactive: [1]; [7] 10% | [2]; [7] -10% | [2]; at 50.0 µM 57.9% | [3]; [7] -2% | [3]; at 50.0 µM 59% | [4]; [7] 15% | [4]; [8] 56% | [4]; at 50.0 µM 41.8% | [5]; [7] 30% | [6]; [7] -7%
active: [1]; [8] 81% | [1]; at 50.0 µM 70% | [2]; [8] 90% | [3]; [8] 75% | [5]; [8] 94% | [5]; at 50.0 µM 71.5% | [6]; [8] 91% | [6]; at 50.0 µM 73.6%

N#C/C(=C\c1c(Cl)cccc1Cl)c1nc2ccccc2[nH]1
inactive: [1]; [7] 38% | [2]; [7] 22% | [3]; [7] 33% | [4]; [7] 23% | [5]; [7] 35% | [6]; [7] 42%
active: [1]; [8] 97% | [1]; at 50.0 µM 87.7% | [2]; [8] 99% | [2]; at 50.0 µM 90.2% | [3]; [8] 99% | [3]; at 50.0 µM 90.6% | [4]; [8] 98% | [4]; at 50.0 µM 88.9% | [5]; [8] 98% | [5]; at 50.0 µM 91.5% | [6]; [8] 98% | [6]; at 50.0 µM 88.8%

CC(NNC(=S)N(C)C1CCCCC1)c1cc2ccccc2cn1 (stereo not given)
inactive: [1]; [7] 48% | [2]; [7] 55% | [6]; [7] 51%
active: [1]; [8] 92% | [1]; at 50.0 µM 86.8% | [2]; [8] 94% | [2]; at 50.0 µM 75.3% | [3]; [7] 97% | [3]; [8] 94% | [3]; at 50.0 µM 85.5% | [4]; [7] 94% | [4]; [8] 92% | [4]; at 50.0 µM 79.8% | [5]; [7] 94% | [5]; [8] 95% | [5]; at 50.0 µM 84% | [6]; [8] 93% | [6]; at 50.0 µM 83%

O=[N+]([O-])c1ccc(-c2nc3ccc(F)cc3[nH]2)o1
active: [1]; [7] 73% | [1]; [8] 99% | [1]; at 50.0 µM 99.6% | [2]; [7] 90% | [2]; [8] 99% | [2]; at 50.0 µM 99.8% | [3]; [7] 86% | [3]; [8] 100% | [3]; at 50.0 µM 99.7% | [4]; [8] 98% | [4]; at 50.0 µM 98.5% | [5]; [7] 70% | [5]; [8] 100% | [5]; at 50.0 µM 99.7% | [6]; [7] 94% | [6]; [8] 99% | [6]; at 50.0 µM 99.7%
inactive: [4]; [7] 34%

CN(C)c1ccc(/C=C\c2c3ccccc3cc[n+]2[O-])cc1
inactive: [1]; [7] -4% | [1]; [8] -1% | [1]; at 50.0 µM 70% | [2]; [7] -5% | [2]; [8] 0% | [2]; at 50.0 µM 3% | [3]; [7] 0% | [3]; [8] -12% | [3]; at 50.0 µM 17.9% | [4]; [7] -5% | [4]; [8] -5% | [4]; at 50.0 µM -10.2% | [5]; [7] -6% | [5]; [8] -11% | [5]; at 50.0 µM 21% | [6]; [7] -10% | [6]; [8] 8% | [6]; at 50.0 µM 14.8%
